Source: PubChem BioAssay (Tox21)
Where “and” joins values, the source holds several entries; their conditions need not be identical. Identical values can stand only once. Results filed as inconclusive are left out. Where a call stands in place of a potency, no number is given. A number with no mark means an inactive call. Calls of active or inactive are those of the source. Unless noted, the call rests on the fitted dose curve; in most records, active means well fitted curve in the direction sought with a large enough effect in the repeat runs; inconclusive means weak or mixed curves; inactive means no such curve, though single readings can be large; an effect the other way counts as inactive or inconclusive.

Key:
[1] = biological target: Aryl hydrocarbon receptor (Homo sapiens) (UniProt P35869); test: qHTS assay to identify small molecule that activate the aryl hydrocarbon receptor (AhR) signaling pathway (AID 743085); further: nearly all actives have a fitted effect of over 15% in size; further: potency means the concentration at half of the fitted maximal effect;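 on activation: HG2L7.5c1 human HepG2 liver cells with stably integrated DRE-driven firefly reporter; series mostly up to about 70 µM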
Sequence of Aryl hydrocarbon receptor (Homo sapiens) (P35869 whole entry, looked up): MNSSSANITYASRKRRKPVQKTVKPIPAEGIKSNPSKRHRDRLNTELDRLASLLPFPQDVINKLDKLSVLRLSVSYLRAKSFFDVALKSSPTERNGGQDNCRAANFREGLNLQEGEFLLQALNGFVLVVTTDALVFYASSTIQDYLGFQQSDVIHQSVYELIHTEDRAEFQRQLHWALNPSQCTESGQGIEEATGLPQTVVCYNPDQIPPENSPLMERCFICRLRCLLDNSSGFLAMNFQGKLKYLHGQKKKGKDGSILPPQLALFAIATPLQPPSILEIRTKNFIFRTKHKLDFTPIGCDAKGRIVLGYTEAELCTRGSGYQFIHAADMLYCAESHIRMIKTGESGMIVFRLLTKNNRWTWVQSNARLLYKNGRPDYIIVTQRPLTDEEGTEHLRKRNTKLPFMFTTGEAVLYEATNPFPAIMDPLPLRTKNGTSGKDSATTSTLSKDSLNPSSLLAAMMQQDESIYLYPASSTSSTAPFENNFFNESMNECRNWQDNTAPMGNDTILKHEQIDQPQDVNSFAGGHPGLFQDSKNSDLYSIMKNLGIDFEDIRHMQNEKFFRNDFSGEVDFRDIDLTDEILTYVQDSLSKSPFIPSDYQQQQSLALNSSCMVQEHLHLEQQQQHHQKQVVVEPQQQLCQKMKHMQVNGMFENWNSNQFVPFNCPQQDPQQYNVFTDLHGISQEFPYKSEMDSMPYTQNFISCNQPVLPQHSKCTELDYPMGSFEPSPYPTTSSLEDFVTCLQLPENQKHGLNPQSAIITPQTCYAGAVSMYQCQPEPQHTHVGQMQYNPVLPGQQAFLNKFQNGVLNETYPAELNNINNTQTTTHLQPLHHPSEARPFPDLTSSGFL
Summary of the method: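 24 h compound exposure, 37C, HepG2-derived HG2L7.5c1 cells with DRE-responsive luciferase. Readouts: fluorescence viability, then luminescence at room temperature after 30 min.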

[2] = biological target: Peroxisome proliferator-activated receptor gamma (Homo sapiens) (UniProt P37231); test: qHTS assay to identify small molecule agonists of the peroxisome proliferator-activated receptor gamma (PPARg) signaling pathway (AID 743094; active means well fitted activation curve with a large enough effect in the signal ratio in the repeat runs, not every such curve was filed as active; the % refers to the signal ratio)
Sequence of Peroxisome proliferator-activated receptor gamma (Homo sapiens) (P37231 whole entry, looked up): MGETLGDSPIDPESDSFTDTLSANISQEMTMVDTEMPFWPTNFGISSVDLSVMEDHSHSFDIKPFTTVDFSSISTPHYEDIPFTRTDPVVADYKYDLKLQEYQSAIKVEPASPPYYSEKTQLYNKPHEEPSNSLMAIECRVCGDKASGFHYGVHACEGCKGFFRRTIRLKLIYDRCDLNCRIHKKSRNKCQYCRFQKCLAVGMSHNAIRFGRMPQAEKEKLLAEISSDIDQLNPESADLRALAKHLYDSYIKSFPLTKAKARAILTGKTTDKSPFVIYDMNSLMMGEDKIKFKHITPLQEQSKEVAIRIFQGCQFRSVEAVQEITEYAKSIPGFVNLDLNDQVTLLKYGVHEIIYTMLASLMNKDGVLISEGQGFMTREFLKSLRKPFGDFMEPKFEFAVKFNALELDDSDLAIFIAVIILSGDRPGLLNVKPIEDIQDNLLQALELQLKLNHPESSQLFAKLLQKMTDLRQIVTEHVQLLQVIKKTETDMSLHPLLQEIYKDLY
Summary of the method: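 Stably transfected HEK293H cells (GeneBLAzer PPARg UAS-bla) were incubated with test substances for 17 h at 37C after a 5 h pre-incubation; beta-lactamase activity was then detected by FRET substrate fluorescence.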

[3] = biological target: Peroxisome proliferator-activated receptor gamma (Homo sapiens) (UniProt P37231); test: qHTS assay to identify small molecule antagonists of the peroxisome proliferator-activated receptor gamma (PPARg) signaling pathway (AID 743191; calls by dose curve; further: series mostly up to about 63 µM; nearly all actives have a fitted effect of over 30% in size)
Summary of the method: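 Beta-lactamase reporter under UAS control in HEK293H PPARg-bla cells; compound treatment 17 h at 37C. Read-out: fluorescence intensity after 1 h room-temperature incubation with LiveBLAzer B/G FRET substrate.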

[4] = qHTS assay to identify small molecule antagonists of the peroxisome proliferator-activated receptor gamma (PPARg) signaling pathway - cell viability counter screen (AID 743194); conditions: Potency: co-treated with 50 nM rosiglitazone unless noted; further: nearly all actives have a fitted effect of over 55% in size; further: potency means the concentration at half of the fitted maximal effect
Summary of the method: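 Viability was measured as CellTiter-Glo luminescence in GeneBLAzer PPARg UAS-bla HEK293H cells. These cells had been exposed 17 h at 37 C to compounds together with rosiglitazone at 50 nM final, with the beta-lactamase readout taken in the same wells.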

[5] = qHTS assay for small molecule agonists of the antioxidant response element (ARE) signaling pathway (AID 743202; active means well fitted activation curve with a large enough effect in the signal ratio in the repeat runs, not every such curve was filed as active; the % refers to the signal ratio)
Summary of the method: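 Quantitative high-throughput format in HepG2 cells bearing an integrated ARE-beta-lactamase reporter. Compound exposure lasted 16 h at 37 C, and fluorescence was read 2 h after adding LiveBLAzer B/G substrate at room temperature.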

[6] = qHTS assay for small molecule agonists of the antioxidant response element (ARE) signaling pathway - cell viability counter screen (AID 743203; calls by dose curve; further: nearly all actives have a fitted effect of over 55% in size; further: potency means the concentration at half of the fitted maximal effect)
Summary of the method: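 Cells (ARE-bla HepG2, 2,000/well) receive DMSO-dissolved compounds after a 5 hrs rest. Plates incubate 16 hrs at 37C/5% CO2. CellTiter-Glo luminescence is then recorded after 30 min at room temperature.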

[7] = qHTS assay to identify small molecule antagonists of the peroxisome proliferator-activated receptor delta (PPARd) signaling pathway - cell viability counter screen (AID 743213); further: nearly all actives have a fitted effect of over 50% in size
Summary of the method: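 HEK293H cells with the PPARd UAS-bla reporter, co-treated 17 h at 37 C with compounds and L165041 (300 nM final), were lysed with CellTiter-Glo. Luminescence indicated viable cell content.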

[8] = qHTS assay to identify small molecule agonists of the farnesoid-X-receptor (FXR) signaling pathway - cell viability counter screen (AID 743218); further: nearly all actives have a fitted effect of over 45% in size
Summary of the method: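 In GeneBLAzer FXR-UAS-bla HEK 293T cells, compounds act for 16 h at 37 C. Cell viability is then scored in the reporter wells by CellTiter-Glo, 30 min at RT, luminescence.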

[9] = qHTS assay to identify small molecule antagonists of the farnesoid-X-receptor (FXR) signaling pathway - cell viability counter screen (AID 743221; active means well fitted cell-killing curve with a large enough effect in the repeat runs, not every such curve was filed as active; further: nearly all actives have a fitted effect of over 50% in size)
Summary of the method: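 In GeneBLAzer FXR-UAS-bla HEK 293T cells stimulated with 50 uM chenodeoxycholic acid (final), compounds acted for 16 h at 37 C. Viability was assessed afterwards by CellTiter-Glo luminescence.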

[10] = biological target: Vitamin D3 receptor (Homo sapiens) (UniProt P11473); test: qHTS assay to identify small molecule agonists of the vitamin D receptor (VDR) signaling pathway (AID 743222; calls by dose curve)
Sequence of Vitamin D3 receptor (Homo sapiens) (P11473 whole entry, looked up): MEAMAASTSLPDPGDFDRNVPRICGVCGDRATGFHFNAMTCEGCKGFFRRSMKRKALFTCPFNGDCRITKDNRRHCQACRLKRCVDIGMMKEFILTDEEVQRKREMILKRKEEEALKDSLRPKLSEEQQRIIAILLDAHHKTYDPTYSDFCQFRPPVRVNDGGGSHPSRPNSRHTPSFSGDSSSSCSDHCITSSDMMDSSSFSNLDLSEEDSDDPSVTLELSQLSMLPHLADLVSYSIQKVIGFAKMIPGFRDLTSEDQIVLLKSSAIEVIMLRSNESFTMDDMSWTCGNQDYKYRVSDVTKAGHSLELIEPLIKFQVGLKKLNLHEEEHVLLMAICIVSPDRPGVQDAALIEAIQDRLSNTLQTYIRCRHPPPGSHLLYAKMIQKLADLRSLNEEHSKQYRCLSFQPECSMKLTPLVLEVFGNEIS
Summary of the method: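 Agonist activity measured in VDR-bla reporter cells. Exposure 16 h, 37C, 5% CO2; detection by B/G FRET substrate, 2 h RT.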

[11] = biological target: Vitamin D3 receptor (Homo sapiens) (UniProt P11473); test: qHTS assay to identify small molecule antagonists of the vitamin D receptor (VDR) signaling pathway (AID 743223; active means well fitted inhibition curve with a large enough effect in the signal ratio in the repeat runs, not every such curve was filed as active; the % refers to the signal ratio)
Summary of the method: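 Agonist 1alpha,25-dihydroxyvitamin D3 (3 nM in well) was added with each compound to VDR-bla cells preincubated 4 h. Cells stood 16 h at 37C, then FRET substrate 2 h at room temperature; fluorescence intensity recorded.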

[12] = qHTS assay to identify small molecule agonists of the vitamin D receptor (VDR) signaling pathway - cell viability counter screen (AID 743224); further: series mostly up to about 63 µM; nearly all actives have a fitted effect of over 50% in size
Summary of the method: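 VDR-bla cell line, quantitative HTS format; 16 h compound incubation (37C, 5% CO2); ATP-based CellTiter-Glo luminescence measured in the reporter assay wells.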

[13] = qHTS assay for small molecule activators of the heat shock response signaling pathway - cell viability counter screen (AID 743209); further: nearly all actives have a fitted effect of over 50% in size; further: potency means the concentration at half of the fitted maximal effect
Summary of the method: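 Quantitative HTS format, Tox21 10K library. HeLa cells carrying an HSE-driven beta-lactamase reporter were treated 5 h at 37 C, then assessed for viability by CellTiter-Glo luminescence.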

[14] = qHTS assay to identify small molecule agonists of the peroxisome proliferator-activated receptor delta (PPARd) signaling pathway - cell viability counter screen (AID 743211); further: nearly all actives have a fitted effect of over 55% in size; further: potency means the concentration at half of the fitted maximal effect
Summary of the method: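 Luminescent ATP viability assay (CellTiter-Glo, 30 min RT) in UAS-bla HEK293H cells carrying the PPAR delta reporter construct, 3000 cells/well, after a 17 h compound treatment at 37 C.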

[15] = biological target: Peroxisome proliferator-activated receptor delta (Homo sapiens) (UniProt Q03181); test: qHTS assay to identify small molecule agonists of the peroxisome proliferator-activated receptor delta (PPARd) signaling pathway (AID 743212; calls by dose curve)
Sequence of Peroxisome proliferator-activated receptor delta (Homo sapiens) (Q03181 whole entry, looked up): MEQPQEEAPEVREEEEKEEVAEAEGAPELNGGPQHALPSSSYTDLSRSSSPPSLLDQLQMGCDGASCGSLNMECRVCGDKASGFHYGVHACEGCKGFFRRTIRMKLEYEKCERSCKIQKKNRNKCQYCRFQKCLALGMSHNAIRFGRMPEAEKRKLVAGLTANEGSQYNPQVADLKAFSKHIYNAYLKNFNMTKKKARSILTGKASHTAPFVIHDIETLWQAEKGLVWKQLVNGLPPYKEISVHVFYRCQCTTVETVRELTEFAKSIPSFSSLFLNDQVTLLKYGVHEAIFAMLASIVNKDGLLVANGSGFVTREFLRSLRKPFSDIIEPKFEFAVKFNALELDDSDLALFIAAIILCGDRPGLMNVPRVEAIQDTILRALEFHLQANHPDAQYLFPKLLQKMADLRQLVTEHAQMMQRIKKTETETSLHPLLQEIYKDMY
Summary of the method: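 HEK293H PPARd-bla cells; 5 h preincubation 37 C/5% CO2; compound (DMSO) 37 C; LiveBLAzer B/G FRET substrate 2 h RT; fluorescence intensity.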

[16] = biological target: Peroxisome proliferator-activated receptor delta (Homo sapiens) (UniProt Q03181); test: qHTS assay to identify small molecule antagonists of the peroxisome proliferator-activated receptor delta (PPARd) signaling pathway (AID 743215; active means well fitted inhibition curve with a large enough effect in the signal ratio in the repeat runs, not every such curve was filed as active; the % refers to the signal ratio;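 further: cells stimulated with agonist L165041 at 300 nM final during compound exposure; series mostly up to about 62 µM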)
Summary of the method: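 Antagonist-mode beta-lactamase reporter screen: HEK293H cells with UAS-bla under PPARd control, stimulated by 300 nM L165041 (final) alongside test compound for 17 h at 37 C, then FRET fluorescence after 2 h substrate incubation.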

[17] = biological target: Bile acid receptor (Homo sapiens) (UniProt Q96RI1); test: qHTS assay to identify small molecule agonists of the farnesoid-X-receptor (FXR) signaling pathway (AID 743220; active means well fitted activation curve with a large enough effect in the signal ratio in the repeat runs, not every such curve was filed as active; the % refers to the signal ratio)
Sequence of Bile acid receptor (Homo sapiens) (Q96RI1 whole entry, looked up): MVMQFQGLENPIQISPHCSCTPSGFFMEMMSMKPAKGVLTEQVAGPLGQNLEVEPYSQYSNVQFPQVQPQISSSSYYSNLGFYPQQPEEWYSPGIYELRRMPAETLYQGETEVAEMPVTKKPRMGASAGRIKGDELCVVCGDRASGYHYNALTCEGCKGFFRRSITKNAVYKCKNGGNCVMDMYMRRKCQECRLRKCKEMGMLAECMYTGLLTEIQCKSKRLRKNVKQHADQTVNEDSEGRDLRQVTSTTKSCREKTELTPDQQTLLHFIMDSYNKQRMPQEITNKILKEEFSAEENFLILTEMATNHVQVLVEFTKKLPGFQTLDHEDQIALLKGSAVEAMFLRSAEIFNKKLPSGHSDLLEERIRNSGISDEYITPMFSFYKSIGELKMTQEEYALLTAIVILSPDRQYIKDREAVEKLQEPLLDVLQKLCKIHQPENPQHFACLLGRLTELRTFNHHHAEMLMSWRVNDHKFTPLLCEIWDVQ
Summary of the method: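 Beta-lactamase reporter under UAS control in GeneBLAzer FXR HEK 293T cells (5000/well) measured with LiveBLAzer FRET substrate after 2 h at room temperature. Compound exposure lasted 16 h at 37C.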

[18] = qHTS assay to identify small molecule that activate the aryl hydrocarbon receptor (AhR) signaling pathway - cell viability counter screen (AID 743086);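 further: HepG2 liver cells carrying the AhR DRE luciferase reporter; series mostly up to about 70 µM; nearly all actives have a fitted effect of over 45% in size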
Summary of the method: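 Cytotoxicity counter screen: CellTiter-Fluor signal (30 min, 37 C) in 4000 HepG2 cells/well carrying the DRE-luciferase reporter, following 24 h compound exposure at 37 C.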

[19] = qHTS assay for small molecule activators of the heat shock response signaling pathway (AID 743210; active means well fitted activation curve with a large enough effect in the signal ratio in the repeat runs, with a control signal flat, not every such curve was filed as active; the % refers to the signal ratio;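 further: HeLa cells with beta-lactamase reporter driven by heat shock elements; series mostly up to about 63 µM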)
Summary of the method: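 HeLa HSE-bla cells, overnight plating; cpd in DMSO 5 h, 37 C; LiveBLAzer B/G FRET substrate 2.5 h RT; fluorescence intensity read.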

[20] = biological target: Bile acid receptor (Homo sapiens) (UniProt Q96RI1); test: qHTS assay to identify small molecule antagonists of the farnesoid-X-receptor (FXR) signaling pathway (AID 743217; active means well fitted inhibition curve with a large enough effect in the signal ratio in the repeat runs, not every such curve was filed as active; the % refers to the signal ratio)
Summary of the method: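 Beta-lactamase reporter under UAS control in HEK 293T cells; compound exposure 16 h at 37 °C in the presence of chenodeoxycholic acid (50 uM final); signal from B/G FRET substrate after 2 h at room temperature.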

COc1nc(C)nc(NC(=O)NS(=O)(=O)c2ccccc2Cl)n1
Potency [1]: inactive | Potency [2]: inactive | Potency [3]: inactive | Potency [4]: inactive | Potency [5]: inactive | Potency [6]: inactive | Potency [7]: inactive | Potency [8]: inactive | Potency [9]: inactive | Potency [10]: inactive | Potency [11]: inactive | Potency [12]: inactive

Clc1ccc(C(c2ccc(Cl)cc2)C(Cl)Cl)cc1
Potency [1]: inactive | Potency [2]: inactive | Potency [4]: 24.9 µM (active) and 38.9 µM (active) | Potency [6]: 54.5 µM (active) | Potency [13]: 49 µM (active) | Potency [14]: 44.4 µM (active) | Potency [15]: inactive | Potency [16]: inactive | Potency [17]: inactive | Potency [9]: inactive | Potency [10]: inactive | Potency [11]: inactive

CC(C)=CCN1CC[C@@]2(C)c3cc(O)ccc3C[C@@H]1[C@@H]2C
Potency [18]: inactive | Potency [2]: inactive | Potency [3]: inactive | Potency [4]: inactive | Potency [5]: inactive | Potency [6]: inactive | Potency [19]: inactive | Potency [14]: inactive | Potency [15]: inactive | Potency [7]: inactive | Potency [16]: inactive | Potency [9]: inactive | Potency [10]: inactive | Potency [11]: inactive | Potency [12]: inactive

CCOP(=S)(OCC)Oc1cc(C)nc(N(CC)CC)n1
Potency [1]: 2.73 µM (active) | Potency [2]: inactive | Potency [6]: inactive | Potency [13]: inactive | Potency [19]: inactive | Potency [15]: inactive | Potency [7]: inactive | Potency [16]: inactive | Potency [20]: inactive | Potency [17]: inactive | Potency [10]: inactive | Potency [11]: inactive | Potency [12]: inactive

CCN(CC)C(=O)N[C@@H]1C=C2c3cccc4[nH]cc(c34)C[C@@H]2N(C)C1
Potency [18]: inactive | Potency [2]: inactive | Potency [3]: inactive | Potency [4]: inactive | Potency [5]: inactive | Potency [6]: inactive | Potency [13]: inactive | Potency [19]: inactive | Potency [14]: inactive | Potency [7]: inactive | Potency [17]: inactive | Potency [9]: inactive | Potency [10]: inactive

C[C@H]1[C@H](c2ccc(Cl)cc2)SC(=O)N1C(=O)NC1CCCCC1
Potency [1]: inactive | Potency [2]: inactive | Potency [4]: inactive | Potency [6]: inactive | Potency [13]: inactive | Potency [14]: inactive | Potency [8]: inactive | Potency [9]: inactive | Potency [10]: inactive

C=CCOC(=O)c1ccccc1N
Potency [18]: inactive | Potency [2]: inactive | Potency [3]: inactive | Potency [4]: inactive | Potency [5]: inactive | Potency [6]: inactive | Potency [13]: inactive | Potency [19]: inactive | Potency [14]: inactive | Potency [15]: inactive | Potency [7]: inactive | Potency [16]: inactive | Potency [8]: inactive | Potency [9]: inactive | Potency [10]: inactive | Potency [12]: inactive

N#Cc1c[nH]cc1-c1cccc2c1OC(F)(F)O2
Potency [18]: inactive | Potency [2]: inactive | Potency [4]: inactive | Potency [5]: inactive | Potency [6]: inactive | Potency [15]: inactive | Potency [8]: inactive | Potency [9]: inactive | Potency [10]: inactive | Potency [12]: inactive
